Our source for the growth values is PubChem BioAssay (NCI).

Common to all, as to assay: NCI-60 one-dose screen, 48 h (100 = growth as untreated, 0 = no growth, -100 = all killed)
One assay relates to NCI-H23 lung. As to conditions: 10 µM unless noted.
Another assay relates to NCI-H226 lung. As to conditions: 10 µM unless noted.
The test system of another assay is NCI-H322M lung. As to conditions: 10 µM unless noted.
The test system of a further assay is NCI-H460 lung. As to conditions: 10 µM unless noted.
The test system of a further assay is HOP-92 NSCLC. The following applies: 10 µM.
The subject of a further assay is NCI-H522 lung. The following applies: 10 µM.
The test system of another assay is A549/ATCC NSCLC. The following applies: 10 µM unless noted.
The next assay has as its system COLO 205 colon. As to conditions: 10 µM unless noted.
A further assay deals with DU-145 prostate. The following applies: 10 µM unless noted.
The next assay concerns K-562 leukemia. As to conditions: 10 µM unless noted.
The test system of the next assay is MALME-3M melanoma. As to conditions: 10 µM unless noted.
The next assay has as its system MDA-MB-231 breast. The following applies: 10 µM unless noted.
Another assay has as its system SF-268 CNS. As to conditions: 10 µM unless noted.
The subject of a further assay is SF-539 CNS. As to conditions: 10 µM unless noted.
A further assay relates to UACC-257 melanoma. The following applies: 10 µM unless noted.
The test system of a further assay is M14 melanoma. As to conditions: 10 µM unless noted.
For another assay, the system named is 786-0 renal. As to conditions: 10 µM unless noted.
The next assay has as its system RXF 393 renal. As to conditions: 10 µM unless noted.
In the next assay the test system is SF-295 CNS. The following applies: 10 µM unless noted.

The panel holds about 83,000 compounds, 20% with a hit somewhere; the sample as a whole holds those more often.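 Compound tested at a single concentration for 48 hours in 96-well plates; a percent growth value below 10 was scored as active.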 Values without a mark were called inactive. Activity calls are given as the source filed them.

With `O=C(N/N=C\c1ccc(-c2ccc(Br)cc2)o1)c1cc2oc(-c3cccc(C(F)(F)F)c3)cc2[nH]1`, the growth was 96.8% in the assay with NCI-H23 lung; 106% in the assay on NCI-H226 lung; 70.6% in the assay on NCI-H322M lung; 91.5% with NCI-H460 lung; 111% with HOP-92 NSCLC; 122% in the assay with NCI-H522 lung. The growth in the assay with A549/ATCC NSCLC was 38.3%; with COLO 205 colon, 107%; in the assay with DU-145 prostate it was 126%; in the assay with K-562 leukemia, 90.2%; in the assay with MALME-3M melanoma, 97.1%; in the assay with MDA-MB-231 breast, 111%. Besides, the growth is 87.7% with SF-268 CNS, 97.9% in the assay on SF-539 CNS, -48.2% (active) in the assay on UACC-257 melanoma and 117% with M14 melanoma.
On to `COc1cc(CCNc2cnc3cc(N)cc(N)c3n2)cc(OC)c1`, for which the growth in the assay with NCI-H23 lung is 107%; in the assay on NCI-H226 lung, 99.4%; in the assay with NCI-H322M lung, 102%; in the assay with NCI-H460 lung it was 120%; in the assay with NCI-H522 lung, 98.2%; with A549/ATCC NSCLC it was 112%. Further, the growth with 786-0 renal is 101%; in the assay with COLO 205 colon it was 136%; with DU-145 prostate, 118%; in the assay with K-562 leukemia, 35.3%; in the assay on MALME-3M melanoma it was 146%; in the assay with MDA-MB-231 breast, 96.7%. Besides, the growth in the assay with RXF 393 renal is 114%; in the assay with SF-268 CNS, 109%; in the assay with SF-295 CNS, 116%; in the assay with SF-539 CNS, 123%; in the assay on UACC-257 melanoma it was 111%.
In the case of `Cc1nc(NC(=S)Nc2ccc(F)cc2)sc1C(=O)NNC(=S)Nc1ccc(F)cc1`, the growth in the assay with NCI-H23 lung is 38%; in the assay on NCI-H226 lung, 60.7%; in the assay with NCI-H322M lung, 86.8%; with NCI-H460 lung, 70.2%; in the assay with NCI-H522 lung it was 33.9%; with A549/ATCC NSCLC it was 66.2%. In addition, the growth is 18.9% in the assay on 786-0 renal; 85.9% in the assay with COLO 205 colon; 82% with DU-145 prostate; 51.4% in the assay on K-562 leukemia; 125% with MALME-3M melanoma; 77.9% in the assay on MDA-MB-231 breast. For the same compound, the growth is 94% with RXF 393 renal; 92.4% in the assay with SF-268 CNS; 40.6% in the assay with SF-295 CNS; 93.8% in the assay with SF-539 CNS; 82.1% in the assay with UACC-257 melanoma; 51% in the assay on M14 melanoma.
With `Cc1cc2c(-c3nc4ccccc4[nH]3)c(O)c(O)cc2c(O)c1-c1c(C)cc2c(-c3nc4ccccc4[nH]3)c(O)c(O)cc2c1O`, the growth in the assay on NCI-H23 lung was -19.5% (active); in the assay with NCI-H226 lung, -18.2% (active); with NCI-H322M lung, 20.2%; in the assay with NCI-H460 lung, -53.7% (active); in the assay on HOP-92 NSCLC, 29.1%; in the assay on NCI-H522 lung it was -36.8% (active). The growth in the assay on A549/ATCC NSCLC is -25.4% (active); with 786-0 renal, -11.1% (active); in the assay with DU-145 prostate, 16.6%; with K-562 leukemia it was 6.02% (active); in the assay on MALME-3M melanoma, -6.72% (active); with MDA-MB-231 breast, 23.3%. Further, the growth with RXF 393 renal was -8.07% (active); in the assay on SF-268 CNS it was 6.93% (active); in the assay with SF-295 CNS it was -17.5% (active); in the assay with SF-539 CNS, -24.5% (active); in the assay with UACC-257 melanoma it was -3.19% (active); in the assay on M14 melanoma it was -3.53% (active).
Take `CCCCCSc1ccc2nc(NC(=O)OCCC)sc2c1`: the growth was 25.5% in the assay with NCI-H23 lung; 30.1% in the assay with NCI-H226 lung; 50% in the assay on NCI-H322M lung; 13.9% in the assay on NCI-H460 lung; 36.3% in the assay on HOP-92 NSCLC; 29.4% in the assay on NCI-H522 lung. Further, the growth with A549/ATCC NSCLC was 46.4%; in the assay on 786-0 renal, 31.1%; in the assay with DU-145 prostate it was 43.2%; with K-562 leukemia, 19%; with MALME-3M melanoma, 62.5%; with MDA-MB-231 breast, 43.3%. In addition, the growth with RXF 393 renal is 28.8%; with SF-268 CNS, 55.2%; in the assay on SF-295 CNS it was 19.9%; in the assay with SF-539 CNS, -24.7% (active); with UACC-257 melanoma, 63.1%; in the assay with M14 melanoma it was 23.1%.
For `Nc1ncn([C@@H]2O[C@H](CO)[C@@H](O)C2(F)F)c(=O)n1`, the growth in the assay with NCI-H23 lung is 30.6%; in the assay on NCI-H226 lung, 52.3%; in the assay with NCI-H322M lung, 70%; with NCI-H460 lung, 9.34% (active); in the assay on HOP-92 NSCLC it was 34.3%; in the assay with NCI-H522 lung it was 86.9%. Besides, the growth is 37.9% in the assay with A549/ATCC NSCLC; 26.3% in the assay with 786-0 renal; 43.5% in the assay with DU-145 prostate; 65.7% with K-562 leukemia; 67.9% with MALME-3M melanoma; 80% with MDA-MB-231 breast. For the same compound, the growth with RXF 393 renal was 45%; in the assay on SF-268 CNS, 65.4%; in the assay with SF-295 CNS it was 77.9%; with SF-539 CNS, 22.3%; in the assay with UACC-257 melanoma, 77.5%; in the assay on M14 melanoma, 15.6%.
Regarding `CCOC(=O)c1c(C)oc2ncnc(Nc3ccc(NC(=O)Nc4cccc(Cl)c4)cc3)c12`, the growth in the assay with NCI-H23 lung was 64.1%; in the assay with NCI-H226 lung, 54.8%; with NCI-H322M lung, 83.6%; with NCI-H460 lung it was 67.2%; with HOP-92 NSCLC it was 50.7%; in the assay on NCI-H522 lung, 57.2%. The growth was 32.3% in the assay with A549/ATCC NSCLC; 79.1% in the assay on 786-0 renal; 70.8% in the assay on DU-145 prostate; 67.7% with K-562 leukemia; 81.4% with MALME-3M melanoma; -18.7% (active) in the assay with MDA-MB-231 breast. Besides, the growth in the assay with RXF 393 renal was 63.6%; in the assay with SF-268 CNS, 86.4%; with SF-295 CNS, 79.6%; in the assay on SF-539 CNS, 16.6%; in the assay with UACC-257 melanoma it was 84%; with M14 melanoma it was 48.6%.
`COC(=O)Nc1nc2ccc(C(=O)c3ccccc3N(C)C3COC3)cc2[nH]1`: the growth with NCI-H23 lung was 54.4%; in the assay on NCI-H226 lung it was 49.6%; in the assay on NCI-H322M lung it was 49.5%; in the assay with NCI-H460 lung, 13.5%; with HOP-92 NSCLC it was 41.1%; in the assay on NCI-H522 lung it was 13.1%. Also, the growth in the assay with A549/ATCC NSCLC is 42.4%; in the assay on 786-0 renal it was 34.4%; with DU-145 prostate it was 33.7%; in the assay on MALME-3M melanoma it was 58.8%; in the assay with MDA-MB-231 breast it was 55.2%; in the assay with SF-268 CNS, 45.7%. The growth in the assay with SF-295 CNS is 14.3%; in the assay with SF-539 CNS, 9.06% (active); in the assay with UACC-257 melanoma, 37.9%; in the assay with M14 melanoma it was 12.8%.
